In the supplement of paper PMC10849652:
Targets with a hit are over-represented here; the source holds about 8,800 in all. About 0.5% of all pairs of compound and target were hits. Values without a mark were called inactive.

Tests used:
Experiment in all cases: log2 fold change, soluble protein after heating vs DMSO (PISA); higher = thermal stabilisation; K562 lysate, 10 uM; active = over 0.2 and 3.5 SD of the protein, either way, in both replicates (recomputed)
lapatinib = compound: CS(=O)(=O)CCNCc1ccc(-c2ccc3ncnc(Nc4ccc(OCc5cccc(F)c5)c(Cl)c4)c3c2)o1 [lapatinib]
Summary of the method: (§1)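 Soluble protein was defined as the supernatant remaining after 21,000xg for 90 min, following pooling of heated aliquots and adjustment to 0.5% NP-40 at 4°C. Before that, crude K562 extract at 1 mg/mL protein in PBS pH 7.4 with 1 mM MgCl2 was treated with 10 μM compound for 30 min and heated for 3 min across 48°C-58°C. Quantification used TMTpro 16plex LC-MS/MS with channel sums equalised, and values are log-two fold changes in thermal stability relative to solvent controls from duplicates.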

pictilisib = compound: CS(=O)(=O)N1CCN(Cc2cc3nc(-c4cccc5[nH]ncc45)nc(N4CCOCC4)c3s2)CC1 [pictilisib]
Summary of the method: as §1

crizotinib = compound: C[C@@H](Oc1cc(-c2cnn(C3CCNCC3)c2)cnc1N)c1c(Cl)ccc(F)c1Cl [crizotinib]
Summary of the method: as §1

[1] = compound: C[C@H](C1=CC=C(C=C1)C(=O)NC2=C3C=CNC3=NC=C2)N
Summary of the method: as §1

duvelisib = compound: C[C@H](Nc1ncnc2nc[nH]c12)c1cc2cccc(Cl)c2c(=O)n1-c1ccccc1 [duvelisib]
Summary of the method: as §1

gandotinib = compound: Cc1cc(Nc2cc(CN3CCOCC3)c3nc(C)c(Cc4ccc(Cl)cc4F)n3n2)n[nH]1 [gandotinib]
Summary of the method: as §1

tozasertib = compound: Cc1cc(Nc2cc(N3CCN(C)CC3)nc(Sc3ccc(NC(=O)C4CC4)cc3)n2)n[nH]1 [tozasertib]
Summary of the method: as §1

doramapimod = compound: Cc1ccc(-n2nc(C(C)(C)C)cc2NC(=O)Nc2ccc(OCCN3CCOCC3)c3ccccc23)cc1 [doramapimod]
Summary of the method: as §1

bafetinib = compound: Cc1ccc(NC(=O)c2ccc(CN3CC[C@H](N(C)C)C3)c(C(F)(F)F)c2)cc1Nc1nccc(-c2cncnc2)n1 [bafetinib]
Summary of the method: as §1

[2] = compound: Cc1cccc(CC(=O)N2CCc3c2ccc(-c2cn(C)c4ncnc(N)c24)c3F)n1
Summary of the method: as §1

## SMC2 (UniProt O95347)
lapatinib
  log2 fold change: -0.019
pictilisib
  log2 fold change: 0.013
crizotinib
  log2 fold change: -0.028
[1]
  log2 fold change: 0.121
duvelisib
  log2 fold change: -0.009
gandotinib
  log2 fold change: -0.177
tozasertib
  log2 fold change: 0.014
doramapimod
  log2 fold change: 0.037
bafetinib
  log2 fold change: -0.02
[2]
  log2 fold change: -0.059

## SMC6 (UniProt Q96SB8)
lapatinib
  log2 fold change: -0.051
pictilisib
  log2 fold change: -0.06
crizotinib
  log2 fold change: -0.026
[1]
  log2 fold change: -0.039
duvelisib
  log2 fold change: 0.034
gandotinib
  log2 fold change: -0.002
tozasertib
  log2 fold change: 0.004
doramapimod
  log2 fold change: -0.011
bafetinib
  log2 fold change: 0.007
[2]
  log2 fold change: 0.029

## SFR1 isoform 2 (UniProt Q86XK3)
Sequence of UniProt Q86XK3 (Q86XK3 whole entry, looked up): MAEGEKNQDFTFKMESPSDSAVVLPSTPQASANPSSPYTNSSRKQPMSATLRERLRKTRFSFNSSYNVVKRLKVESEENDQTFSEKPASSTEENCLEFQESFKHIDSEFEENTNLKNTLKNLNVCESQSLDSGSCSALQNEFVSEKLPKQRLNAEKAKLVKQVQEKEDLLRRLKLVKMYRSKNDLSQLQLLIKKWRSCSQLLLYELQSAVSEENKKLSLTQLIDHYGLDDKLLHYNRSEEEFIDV
lapatinib
  log2 fold change: 0.001
pictilisib
  log2 fold change: 0.053
crizotinib
  log2 fold change: 0.006
[1]
  log2 fold change: 0.09
duvelisib
  log2 fold change: 0.043
gandotinib
  log2 fold change: 0.169
tozasertib
  log2 fold change: -0.002
doramapimod
  log2 fold change: 0.068
bafetinib
  log2 fold change: -0.097
[2]
  log2 fold change: 0.261 (active)

## SLC26A6 (UniProt Q9BXS9)
Sequence of UniProt Q9BXS9 (Q9BXS9 whole entry, looked up): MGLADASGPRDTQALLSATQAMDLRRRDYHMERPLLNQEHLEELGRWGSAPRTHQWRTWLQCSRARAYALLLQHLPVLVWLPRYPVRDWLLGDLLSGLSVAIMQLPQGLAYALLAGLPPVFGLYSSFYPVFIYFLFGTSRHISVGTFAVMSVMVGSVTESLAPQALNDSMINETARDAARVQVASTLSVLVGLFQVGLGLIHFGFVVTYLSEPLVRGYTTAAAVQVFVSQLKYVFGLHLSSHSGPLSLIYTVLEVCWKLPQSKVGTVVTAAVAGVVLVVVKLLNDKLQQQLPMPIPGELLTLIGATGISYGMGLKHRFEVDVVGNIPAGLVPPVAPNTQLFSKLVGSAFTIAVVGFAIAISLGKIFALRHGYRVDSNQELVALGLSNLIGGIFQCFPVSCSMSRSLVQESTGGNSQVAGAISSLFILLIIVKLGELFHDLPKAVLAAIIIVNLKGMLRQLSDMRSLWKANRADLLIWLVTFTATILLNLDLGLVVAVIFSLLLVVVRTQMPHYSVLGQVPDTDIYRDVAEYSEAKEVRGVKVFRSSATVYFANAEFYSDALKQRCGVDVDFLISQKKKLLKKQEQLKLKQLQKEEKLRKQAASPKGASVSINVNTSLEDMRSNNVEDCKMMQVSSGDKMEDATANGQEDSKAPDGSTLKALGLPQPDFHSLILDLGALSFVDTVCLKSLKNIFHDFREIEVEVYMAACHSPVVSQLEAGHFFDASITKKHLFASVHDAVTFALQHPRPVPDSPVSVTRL
lapatinib
  log2 fold change: -0.009
pictilisib
  log2 fold change: 0.05
crizotinib
  log2 fold change: -0.023
[1]
  log2 fold change: 0.016
duvelisib
  log2 fold change: 0.067
gandotinib
  log2 fold change: 0.051
tozasertib
  log2 fold change: 0.047
doramapimod
  log2 fold change: -0.003
bafetinib
  log2 fold change: -0.003
[2]
  log2 fold change: 0.118

## SPR (UniProt P35270)
Sequence of UniProt P35270 (P35270 whole entry, looked up): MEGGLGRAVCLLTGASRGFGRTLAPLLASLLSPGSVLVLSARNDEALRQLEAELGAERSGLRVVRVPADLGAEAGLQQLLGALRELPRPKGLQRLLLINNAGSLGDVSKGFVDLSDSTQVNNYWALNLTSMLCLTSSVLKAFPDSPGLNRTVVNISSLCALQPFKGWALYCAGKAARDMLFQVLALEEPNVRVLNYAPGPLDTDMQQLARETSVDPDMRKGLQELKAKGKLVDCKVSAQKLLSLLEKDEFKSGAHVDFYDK
lapatinib
  log2 fold change: -0.015
pictilisib
  log2 fold change: 0.472 (active)
crizotinib
  log2 fold change: 0.276
[1]
  log2 fold change: -0.029
duvelisib
  log2 fold change: -0.059
gandotinib
  log2 fold change: 0.467 (active)
tozasertib
  log2 fold change: 0.025
doramapimod
  log2 fold change: -0.06
bafetinib
  log2 fold change: -0.09
[2]
  log2 fold change: -0.117

## STK4 (UniProt Q13043)
Sequence of UniProt Q13043 (Q13043 whole entry, looked up): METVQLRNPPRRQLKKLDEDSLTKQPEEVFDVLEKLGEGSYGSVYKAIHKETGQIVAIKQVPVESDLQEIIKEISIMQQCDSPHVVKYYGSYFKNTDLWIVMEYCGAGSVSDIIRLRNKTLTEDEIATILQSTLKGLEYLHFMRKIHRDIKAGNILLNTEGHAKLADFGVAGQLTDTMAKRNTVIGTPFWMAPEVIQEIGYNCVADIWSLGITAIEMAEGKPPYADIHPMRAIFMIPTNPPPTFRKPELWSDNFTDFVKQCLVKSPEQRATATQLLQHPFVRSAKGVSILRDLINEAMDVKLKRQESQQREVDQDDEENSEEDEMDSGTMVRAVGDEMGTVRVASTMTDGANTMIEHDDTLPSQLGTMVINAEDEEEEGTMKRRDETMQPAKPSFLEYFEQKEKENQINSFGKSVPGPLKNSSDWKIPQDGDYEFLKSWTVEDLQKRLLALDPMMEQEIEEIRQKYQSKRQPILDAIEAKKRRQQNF
lapatinib
  log2 fold change: -0.029
pictilisib
  log2 fold change: -0.025
crizotinib
  log2 fold change: 0.382
[1]
  log2 fold change: -0.104
duvelisib
  log2 fold change: 0.004
gandotinib
  log2 fold change: 0.504 (active)
tozasertib
  log2 fold change: 0.27
doramapimod
  log2 fold change: -0.027
bafetinib
  log2 fold change: -0.053
[2]
  log2 fold change: 0.062

## SLC27A2 (UniProt O14975)
Sequence of UniProt O14975 (O14975 whole entry, looked up): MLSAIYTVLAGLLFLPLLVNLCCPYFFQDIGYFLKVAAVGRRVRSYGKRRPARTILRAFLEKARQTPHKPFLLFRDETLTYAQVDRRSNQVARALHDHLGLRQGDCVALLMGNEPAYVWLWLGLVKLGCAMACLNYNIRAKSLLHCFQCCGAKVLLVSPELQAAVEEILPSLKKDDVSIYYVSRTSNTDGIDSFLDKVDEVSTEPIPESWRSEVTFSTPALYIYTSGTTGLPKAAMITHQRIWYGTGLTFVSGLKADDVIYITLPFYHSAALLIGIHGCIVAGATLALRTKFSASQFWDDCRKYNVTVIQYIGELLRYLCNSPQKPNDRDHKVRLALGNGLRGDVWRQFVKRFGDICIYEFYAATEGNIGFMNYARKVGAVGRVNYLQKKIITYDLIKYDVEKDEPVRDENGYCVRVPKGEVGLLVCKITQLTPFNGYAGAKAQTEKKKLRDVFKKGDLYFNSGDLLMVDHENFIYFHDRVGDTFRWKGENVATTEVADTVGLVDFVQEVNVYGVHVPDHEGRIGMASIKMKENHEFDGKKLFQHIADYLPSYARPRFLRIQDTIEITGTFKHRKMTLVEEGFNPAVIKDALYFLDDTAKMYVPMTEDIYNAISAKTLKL
lapatinib
  log2 fold change: 0.063
pictilisib
  log2 fold change: -0.049
crizotinib
  log2 fold change: -0.092
[1]
  log2 fold change: -0.067
duvelisib
  log2 fold change: 0.031
gandotinib
  log2 fold change: 0.286
tozasertib
  log2 fold change: 0.117
doramapimod
  log2 fold change: 0.064
bafetinib
  log2 fold change: 0.015
[2]
  log2 fold change: -0.014

## STAU1 (UniProt O95793)
Sequence of UniProt O95793 (O95793 whole entry, looked up): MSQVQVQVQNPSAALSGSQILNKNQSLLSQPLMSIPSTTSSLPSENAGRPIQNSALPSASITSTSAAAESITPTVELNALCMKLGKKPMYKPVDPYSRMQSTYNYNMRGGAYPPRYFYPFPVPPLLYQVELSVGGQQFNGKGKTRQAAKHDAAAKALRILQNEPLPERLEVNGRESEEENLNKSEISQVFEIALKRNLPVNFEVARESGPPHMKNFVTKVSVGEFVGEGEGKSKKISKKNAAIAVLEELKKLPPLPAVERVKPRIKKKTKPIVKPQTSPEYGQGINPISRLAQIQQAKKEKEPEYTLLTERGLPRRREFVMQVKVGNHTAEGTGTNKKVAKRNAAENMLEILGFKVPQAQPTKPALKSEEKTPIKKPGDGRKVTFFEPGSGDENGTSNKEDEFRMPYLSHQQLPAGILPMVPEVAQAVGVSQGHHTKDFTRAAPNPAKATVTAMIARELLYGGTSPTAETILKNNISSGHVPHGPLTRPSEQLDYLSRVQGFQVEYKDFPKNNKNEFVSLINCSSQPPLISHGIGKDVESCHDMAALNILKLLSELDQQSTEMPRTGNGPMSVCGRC
lapatinib
  log2 fold change: -0.018
pictilisib
  log2 fold change: 0.03
crizotinib
  log2 fold change: 0.005
[1]
  log2 fold change: 0.27 (active)
duvelisib
  log2 fold change: 0.019
gandotinib
  log2 fold change: -0.086
tozasertib
  log2 fold change: 0.014
doramapimod
  log2 fold change: 0.056
bafetinib
  log2 fold change: -0.089
[2]
  log2 fold change: -0.062

## TAPT1 (UniProt Q6NXT6)
lapatinib
  log2 fold change: -0.007
pictilisib
  log2 fold change: 0.025
crizotinib
  log2 fold change: -0.044
[1]
  log2 fold change: -0.196
duvelisib
  log2 fold change: 0.012
gandotinib
  log2 fold change: 0.057
tozasertib
  log2 fold change: 0.031
doramapimod
  log2 fold change: 0.024
bafetinib
  log2 fold change: 0.01
[2]
  log2 fold change: 0.093

## SMG7 (UniProt Q92540)
lapatinib
  log2 fold change: 0.101
pictilisib
  log2 fold change: 0.1
crizotinib
  log2 fold change: 0.043
[1]
  log2 fold change: -0.035
duvelisib
  log2 fold change: 0.026
gandotinib
  log2 fold change: -0.018
tozasertib
  log2 fold change: 0.026
doramapimod
  log2 fold change: -0.257 (active)
bafetinib
  log2 fold change: -0.008
[2]
  log2 fold change: 0.022

## SNRNP40 (UniProt Q96DI7)
lapatinib
  log2 fold change: -0.014
pictilisib
  log2 fold change: 0.063
crizotinib
  log2 fold change: -0.042
[1]
  log2 fold change: -0.075
duvelisib
  log2 fold change: -0.006
gandotinib
  log2 fold change: 0.167
tozasertib
  log2 fold change: 0.015
doramapimod
  log2 fold change: 0.121
bafetinib
  log2 fold change: 0.011
[2]
  log2 fold change: 0.089

## SHCBP1 (UniProt Q8NEM2)
Sequence of UniProt Q8NEM2 (Q8NEM2 whole entry, looked up): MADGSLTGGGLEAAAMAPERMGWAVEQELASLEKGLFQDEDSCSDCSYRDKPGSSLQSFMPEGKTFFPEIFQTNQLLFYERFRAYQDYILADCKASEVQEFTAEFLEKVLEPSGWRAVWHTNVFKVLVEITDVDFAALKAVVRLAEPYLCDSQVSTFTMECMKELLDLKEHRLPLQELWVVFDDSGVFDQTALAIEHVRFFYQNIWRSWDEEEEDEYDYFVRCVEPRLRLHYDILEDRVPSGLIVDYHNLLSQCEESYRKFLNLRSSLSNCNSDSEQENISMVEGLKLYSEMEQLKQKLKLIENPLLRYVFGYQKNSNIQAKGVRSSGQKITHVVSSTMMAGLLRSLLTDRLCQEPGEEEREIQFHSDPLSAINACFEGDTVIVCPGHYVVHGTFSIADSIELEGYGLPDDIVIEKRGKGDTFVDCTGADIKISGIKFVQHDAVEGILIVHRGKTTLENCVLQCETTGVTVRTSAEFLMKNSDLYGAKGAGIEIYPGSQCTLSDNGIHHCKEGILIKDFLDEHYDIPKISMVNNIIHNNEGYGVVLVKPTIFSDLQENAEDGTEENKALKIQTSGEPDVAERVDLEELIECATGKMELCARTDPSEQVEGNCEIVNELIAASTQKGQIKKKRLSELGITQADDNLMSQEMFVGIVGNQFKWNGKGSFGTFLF
lapatinib
  log2 fold change: 0.061
pictilisib
  log2 fold change: 0.046
crizotinib
  log2 fold change: -0.029
[1]
  log2 fold change: -0.043
duvelisib
  log2 fold change: 0.028
gandotinib
  log2 fold change: -0.031
tozasertib
  log2 fold change: 0.059
doramapimod
  log2 fold change: 0.028
bafetinib
  log2 fold change: -0.073
[2]
  log2 fold change: 0.078

## SUZ12 (UniProt Q15022)
Sequence of UniProt Q15022 (Q15022 whole entry, looked up): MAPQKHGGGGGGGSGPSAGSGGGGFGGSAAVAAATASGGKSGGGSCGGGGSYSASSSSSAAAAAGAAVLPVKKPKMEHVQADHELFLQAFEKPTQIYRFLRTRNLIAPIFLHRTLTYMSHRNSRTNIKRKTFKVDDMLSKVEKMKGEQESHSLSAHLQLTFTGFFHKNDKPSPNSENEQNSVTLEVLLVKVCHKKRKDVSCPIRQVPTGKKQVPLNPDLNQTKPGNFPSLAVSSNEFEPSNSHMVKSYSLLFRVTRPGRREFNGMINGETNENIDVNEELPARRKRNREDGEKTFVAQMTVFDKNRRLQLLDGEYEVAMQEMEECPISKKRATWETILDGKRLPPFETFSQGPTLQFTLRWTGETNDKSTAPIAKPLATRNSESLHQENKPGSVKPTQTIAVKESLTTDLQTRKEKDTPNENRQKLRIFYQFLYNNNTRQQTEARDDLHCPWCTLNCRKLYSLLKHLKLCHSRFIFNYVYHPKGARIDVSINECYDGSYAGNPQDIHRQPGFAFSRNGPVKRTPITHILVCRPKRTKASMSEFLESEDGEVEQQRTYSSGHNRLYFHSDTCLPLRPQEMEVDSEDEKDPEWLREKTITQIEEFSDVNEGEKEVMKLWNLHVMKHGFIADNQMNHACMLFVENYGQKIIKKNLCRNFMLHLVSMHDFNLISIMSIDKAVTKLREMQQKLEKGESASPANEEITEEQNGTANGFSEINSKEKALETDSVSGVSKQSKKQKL
lapatinib
  log2 fold change: 0.015
pictilisib
  log2 fold change: 0.043
crizotinib
  log2 fold change: -0.021
[1]
  log2 fold change: 0.048
duvelisib
  log2 fold change: -0.016
gandotinib
  log2 fold change: 0.027
tozasertib
  log2 fold change: 0.006
doramapimod
  log2 fold change: 0
bafetinib
  log2 fold change: -0.113
[2]
  log2 fold change: 0.009

## SLC27A4 (UniProt Q6P1M0)
Sequence of UniProt Q6P1M0 (Q6P1M0 whole entry, looked up): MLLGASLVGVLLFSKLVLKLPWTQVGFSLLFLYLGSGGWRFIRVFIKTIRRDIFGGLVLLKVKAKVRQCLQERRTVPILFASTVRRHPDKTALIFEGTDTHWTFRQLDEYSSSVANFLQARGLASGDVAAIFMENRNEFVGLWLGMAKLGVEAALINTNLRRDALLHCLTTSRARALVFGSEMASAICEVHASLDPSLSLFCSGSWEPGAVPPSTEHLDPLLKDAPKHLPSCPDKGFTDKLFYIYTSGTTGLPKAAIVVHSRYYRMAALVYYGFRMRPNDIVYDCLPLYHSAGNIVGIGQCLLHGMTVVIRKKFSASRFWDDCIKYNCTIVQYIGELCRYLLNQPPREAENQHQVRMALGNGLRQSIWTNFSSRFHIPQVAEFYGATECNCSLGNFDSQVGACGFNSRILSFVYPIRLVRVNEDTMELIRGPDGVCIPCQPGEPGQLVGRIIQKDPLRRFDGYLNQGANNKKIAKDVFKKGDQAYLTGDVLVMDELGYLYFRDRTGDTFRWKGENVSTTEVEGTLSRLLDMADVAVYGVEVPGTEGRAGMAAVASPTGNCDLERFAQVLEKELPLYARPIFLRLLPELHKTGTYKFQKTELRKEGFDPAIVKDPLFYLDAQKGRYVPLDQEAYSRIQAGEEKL
lapatinib
  log2 fold change: -0.052
pictilisib
  log2 fold change: -0.005
crizotinib
  log2 fold change: -0.049
[1]
  log2 fold change: -0.04
duvelisib
  log2 fold change: 0.037
gandotinib
  log2 fold change: 0.095
tozasertib
  log2 fold change: -0.045
doramapimod
  log2 fold change: 0.149
bafetinib
  log2 fold change: -0.057
[2]
  log2 fold change: 0.052

## SKA3 (UniProt Q8IX90)
lapatinib
  log2 fold change: 0.009
pictilisib
  log2 fold change: -0.022
crizotinib
  log2 fold change: -0.029
[1]
  log2 fold change: -0.008
duvelisib
  log2 fold change: -0.022
gandotinib
  log2 fold change: -0.011
tozasertib
  log2 fold change: -0.008
doramapimod
  log2 fold change: 0.002
bafetinib
  log2 fold change: 0.027
[2]
  log2 fold change: 0.034

## SH3BP5L (UniProt Q7L8J4)
lapatinib
  log2 fold change: 0.006
pictilisib
  log2 fold change: -0.004
crizotinib
  log2 fold change: -0.01
[1]
  log2 fold change: -0.05
duvelisib
  log2 fold change: 0.001
gandotinib
  log2 fold change: 0.031
tozasertib
  log2 fold change: 0.098
doramapimod
  log2 fold change: -0.044
bafetinib
  log2 fold change: 0.001
[2]
  log2 fold change: 0.015

## SVIP (UniProt Q8NHG7)
lapatinib
  log2 fold change: 0.005
pictilisib
  log2 fold change: -0.03
crizotinib
  log2 fold change: -0.037
[1]
  log2 fold change: 0.027
duvelisib
  log2 fold change: -0.013
gandotinib
  log2 fold change: 0.01
tozasertib
  log2 fold change: 0.037
doramapimod
  log2 fold change: 0.021
bafetinib
  log2 fold change: -0.008
[2]
  log2 fold change: 0.032

## SRM (UniProt P19623)
lapatinib
  log2 fold change: -0.015
pictilisib
  log2 fold change: -0.013
crizotinib
  log2 fold change: -0.048
[1]
  log2 fold change: -0.032
duvelisib
  log2 fold change: 0.716 (active)
gandotinib
  log2 fold change: -0.036
tozasertib
  log2 fold change: 0.01
doramapimod
  log2 fold change: -0.017
bafetinib
  log2 fold change: -0.009
[2]
  log2 fold change: -0.033

## SURF2 (UniProt Q15527)
lapatinib
  log2 fold change: -0.005
pictilisib
  log2 fold change: -0.049
crizotinib
  log2 fold change: -0.031
[1]
  log2 fold change: -0.008
duvelisib
  log2 fold change: 0.014
gandotinib
  log2 fold change: 0.092
tozasertib
  log2 fold change: -0.061
doramapimod
  log2 fold change: -0.018
bafetinib
  log2 fold change: -0.055
[2]
  log2 fold change: 0.111
